Measured values reported in the supplement of paper PMC8975748.
Where a name gives a salt, the structure may show the parent alone.

Each compound was assayed on Saccharomyces cerevisiae BY4741 SeMeCo community (assay: z-score of prototroph abundance vs DMSO median; higher = larger share of this subpopulation than in DMSO controls). Conditions: 10 µM; 24 h; SM minimal medium; subpopulation (auxotrophy): Prototroph.
Method: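 Fluorescent four-plasmid SeMeCo (self-establishing metabolically cooperating S. cerevisiae BY4741 community; plasmids pH-mRuby2, pL-mWasabi, pU-eCFP, pM-TagRFP657) was grown 24 h in minimal SM medium with each Selleck FDA-approved drug at 10 µM in 384-well plates. Cells were fixed and imaged by high-content confocal microscopy. For each auxotrophic subpopulation (and the prototroph), a z-score gives the deviation from the DMSO vehicle-control population median.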
In the case of `Cc1cc(-n2c(=O)[nH]c(=O)n(C)c2=O)ccc1Oc1ccc(SC(F)(F)F)cc1` [Toltrazuril], the “z-score of prototroph abundance” value was 0.02. In the case of `CO[C@H]1C[C@@H]2CC[C@@H](C)[C@@](O)(O2)C(=O)C(=O)N2CCCC[C@H]2C(=O)O[C@H]([C@H](C)C[C@@H]2CC[C@@H](O)[C@H](OC)C2)CC(=O)[C@H](C)/C=C(\C)[C@@H](O)[C@@H](OC)C(=O)[C@H](C)C[C@H](C)/C=C/C=C/C=C/1C` [Rapamycin (Sirolimus)], the “z-score of prototroph abundance” value was -18.4. With `Cc1cccc(C)c1NC(=O)C1CCCCN1C` (stereo not given) [Mepivacaine] the “z-score of prototroph abundance” value was -0.01. In the case of `CONC(=O)Nc1ccc(-c2sc3c(c2CN(C)C)c(=O)n(-c2ccc(OC)nn2)c(=O)n3Cc2c(F)cccc2F)cc1` [Relugolix], the “z-score of prototroph abundance” value was 0.18. For `O=S1(=O)CCN(CN2CCS(=O)(=O)NC2)CN1` [Taurolidine], the “z-score of prototroph abundance” value was 0.42. With `Cc1c(OCC(F)(F)F)ccnc1C[S@@+]([O-])c1nc2ccccc2[nH]1` [Dexlansoprazole] the “z-score of prototroph abundance” value was 0.34. With `COc1cc(NS(=O)(=O)c2ccc(N)cc2)ncn1` [Sulfamonomethoxine] the “z-score of prototroph abundance” value was 0. For `CCCCOc1cc(C(=O)OCCN(CC)CC)ccc1N` [Oxybuprocaine HCl], the “z-score of prototroph abundance” value was -0.08. `N#CC(c1ccc(Cl)cc1)c1c(Cl)cc(-n2ncc(=O)[nH]c2=O)cc1Cl` (stereo not given) [Diclazuril] was tested, and the “z-score of prototroph abundance” value was 1.02. In the case of `CN1CC2c3ccccc3Oc3ccc(Cl)cc3C2C1` (stereo not given) [Asenapine maleate], the “z-score of prototroph abundance” value was 0.14. For `CCOC(=O)c1ccc(N)cc1` [Benzocaine hydrochloride], the “z-score of prototroph abundance” value was -0.32. For `COc1ccc(C[C@H](N)C(=O)N[C@H]2[C@@H](O)[C@H](n3cnc4c(N(C)C)ncnc43)O[C@@H]2CO)cc1` [Puromycin 2HCl], the “z-score of prototroph abundance” value was -0.54. `COc1cc(N)c(Cl)cc1C(=O)NC1CCN(CCCOc2ccc(F)cc2)CC1OC` (stereo not given) [Cisapride] was tested, and the “z-score of prototroph abundance” value was 1.03. For `Nc1nc2c(ncn2COCCO)c(=O)[nH]1` [Aciclovir], the “z-score of prototroph abundance” value was 0.49. In the case of `Cc1ccsc1/C=C/C1=NCCCN1C` [Morantel tartrate], the “z-score of prototroph abundance” value was 0.27. With `C1N2CN3CN1CN(C2)C3` [Methenamine] the “z-score of prototroph abundance” value was -0.97. For `COc1cccc2c1C(=O)c1c(O)c3c(c(O)c1C2=O)C[C@@](O)(C(=O)CO)C[C@@H]3O[C@H]1C[C@H](N)[C@@H](O)[C@H](C)O1` [Epirubicin HCl], the “z-score of prototroph abundance” value was -0.14. For `CC(=O)OCC[N+](C)(C)C` [Acetylcholine iodide], the “z-score of prototroph abundance” value was 1.05. `O=C(CCCN1CCC(O)(c2ccc(Cl)cc2)CC1)c1ccc(F)cc1` [Haloperidol] was tested, and the “z-score of prototroph abundance” value was 0.57. With `C#C[C@]1(O)CC[C@H]2[C@@H]3CCC4=CC(=O)CC[C@@H]4[C@H]3C(=C)C[C@@]21CC` [Etonogestrel] the “z-score of prototroph abundance” value was 0.26. In the case of `COc1ccnc(C[S+]([O-])c2nc3cc(-n4cccc4)ccc3[nH]2)c1C` (stereo not given) [Ilaprazole sodium], the “z-score of prototroph abundance” value was -0.81. For `Cc1ccc(Sc2ccccc2N2CCNCC2)c(C)c1` [Vortioxetine], the “z-score of prototroph abundance” value was 0.02. With `CC(C)NC(=N)NC(=N)Nc1ccc(Cl)cc1` [Proguanil] the “z-score of prototroph abundance” value was 0. For `CC1(C)S[C@@H]2[C@H](NC(=O)Cc3ccccc3)C(=O)N2[C@H]1C(=O)O` [Penicillin G Sodium], the “z-score of prototroph abundance” value was 0.77. For `C[C@@H](O)[C@H]1C(=O)N2C(C(=O)O)=C([C@H]3CCCO3)S[C@H]12` [Faropenem Sodium], the “z-score of prototroph abundance” value was -1.08. With `Cc1cccc(C#Cc2ccccc2)n1` the “z-score of prototroph abundance” value was 0.53. With `CC/C(=C(\c1ccccc1)c1ccc(OCCN(C)C)cc1)c1ccccc1` [Tamoxifen Citrate] the “z-score of prototroph abundance” value was -0.56. With `CC1(C)S[C@@H]2[C@H](NC(=O)C(C(=O)O)c3ccccc3)C(=O)N2[C@H]1C(=O)O` (stereo not given in full) [Carbenicillin disodium] the “z-score of prototroph abundance” value was 0.19. `CCCNCC(O)COc1ccccc1C(=O)CCc1ccccc1` (stereo not given) [Propafenone HCl] was tested, and the “z-score of prototroph abundance” value was 0.15. In the case of `N#Cc1ccc(Oc2ccc3c(c2)COB3O)cc1` [Crisaborole (AN2728)], the “z-score of prototroph abundance” value was -3.53. `CN1[C@@H](CC(=O)c2ccccc2)CCC[C@H]1C[C@H](O)c1ccccc1` [Lobeline hydrochloride] was tested, and the “z-score of prototroph abundance” value was 0.02. With `Clc1ccc(COC(Cn2ccnc2)c2ccc(Cl)cc2Cl)cc1` (stereo not given) [Econazole nitrate] the “z-score of prototroph abundance” value was -8.44. In the case of `CCOc1ccc2ccccc2c1C(=O)N[C@@H]1C(=O)N2[C@@H]1SC(C)(C)[C@@H]2C(=O)O` [Nafcillin Sodium], the “z-score of prototroph abundance” value was 0.32. In the case of `COC(=O)C1=C(C)NC(C)=C(C(=O)OCC(C)C)C1c1ccccc1[N+](=O)[O-]` (stereo not given) [Nisoldipine], the “z-score of prototroph abundance” value was -0.75. `CC(C)(C)C(=O)OCOC(=O)[C@@H]1N2C(=O)[C@@H](/N=C/N3CCCCCC3)[C@H]2SC1(C)C` [Pivmecillinam hydrochloride] was tested, and the “z-score of prototroph abundance” value was -0.55. For `CN1CCC(=C2c3ccccc3C=Cc3ccccc32)CC1` [Cyproheptadine hydrochloride], the “z-score of prototroph abundance” value was 0.23. For `CCOc1cc(N)c([N+](=O)[O-])cc1C(=O)NC1CCN(CC2CC=CCC2)CC1` (stereo not given) [Cinitapride Hydrogen Tartrate], the “z-score of prototroph abundance” value was -1.19. With `Clc1ccc(CCC(Cn2ccnc2)Sc2c(Cl)cccc2Cl)cc1` (stereo not given) [Butoconazole] the “z-score of prototroph abundance” value was -10. In the case of `Cc1nnc(SCC2=C(C(=O)O)N3C(=O)[C@@H](NC(=O)Cn4cnnn4)[C@H]3SC2)s1` [Cefazolin Sodium], the “z-score of prototroph abundance” value was -1.09. With `O=C(O)c1ccccc1C(=O)Nc1ccc(S(=O)(=O)Nc2nccs2)cc1` [Phthalylsulfathiazole] the “z-score of prototroph abundance” value was -0.99.
